Reference: the supplement of paper PMC11628255, “Interference of metal ions on the bioluminescent signal of firefly, Renilla, and NanoLuc luciferases in high-throughput screening assays” (Frontiers in Chemistry, 2024)
± gives the standard deviation of the averaged measurements.

Test system: NanoLuc luciferase (NLuc)
Assay: residual bioluminescent signal relative to negative (DMSO) control; higher = less interference (more residual luciferase signal)
Method: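 Purified luciferase (FLuc 10 nM + 10 uM D-luciferin; NLuc 10 pM + 10 uM furimazine; RLuc 50 pM + 2 uM coelenterazine) in 384-well plates; metal salt pre-incubated with enzyme 10 min at RT, substrate added and luminescence read after 10 min. Signal normalised to plate DMSO negative control (% N_VALUE = x/mean neg *100); triplicate wells at 0.01, 1 and 5 mM salt.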

[1] = metal salt concentration 0.01 mM, HEPES conditions (100 mM HEPES, 0.1% BSA, pH 7.5)
[2] = metal salt concentration 0.01 mM, screening conditions (PBS, 0.1% BSA, pH 7.4)
[3] = metal salt concentration 1 mM, HEPES conditions (100 mM HEPES, 0.1% BSA, pH 7.5)
[4] = metal salt concentration 1 mM, screening conditions (PBS, 0.1% BSA, pH 7.4)
[5] = metal salt concentration 5 mM, HEPES conditions (100 mM HEPES, 0.1% BSA, pH 7.5)
[6] = metal salt concentration 5 mM, screening conditions (PBS, 0.1% BSA, pH 7.4)

O=C([O-])[O-].[K+].[K+] [potassium carbonate]
residual bioluminescent signal [1]: 91.3 ± 2.9%
residual bioluminescent signal [2]: 100 ± 4%
residual bioluminescent signal [3]: 92.1 ± 8.9%
residual bioluminescent signal [4]: 97.6 ± 3%
residual bioluminescent signal [5]: 95.6 ± 1.7%
residual bioluminescent signal [6]: 96.6 ± 3.6%

O.O.O.O.O.O.O.O=S(=O)([O-])[O-].[Mg+2] [magnesium sulfate]
residual bioluminescent signal [1]: 91 ± 1.1%
residual bioluminescent signal [2]: 97.44 ± 0.7%
residual bioluminescent signal [3]: 99 ± 1.7%
residual bioluminescent signal [4]: 95.09 ± 0.87%
residual bioluminescent signal [5]: 107 ± 3.1%
residual bioluminescent signal [6]: 95.5 ± 2.1%

O=C([O-])[O-].[Cs+].[Cs+] [caesium carbonate]
residual bioluminescent signal [1]: 99.36 ± 0.78%
residual bioluminescent signal [2]: 98.8 ± 6.6%
residual bioluminescent signal [3]: 96.5 ± 3.1%
residual bioluminescent signal [4]: 102 ± 3%
residual bioluminescent signal [5]: 91.4 ± 3.5%
residual bioluminescent signal [6]: 92.2 ± 2.9%

[Cl][Fe]([Cl])[Cl] [iron(III) chloride]
residual bioluminescent signal [1]: 90.2 ± 4%
residual bioluminescent signal [2]: 93 ± 3%
residual bioluminescent signal [3]: 0.54 ± 0.37%
residual bioluminescent signal [4]: 53.4 ± 2.6%
residual bioluminescent signal [5]: 0.188 ± 0.081%
residual bioluminescent signal [6]: 0.189 ± 0.24%

[Cl][Pt-2]([Cl])([Cl])[Cl].[K+].[K+] [potassium tetrachloroplatinate(II)]
residual bioluminescent signal [1]: 91.45 ± 0.79%
residual bioluminescent signal [2]: 99.8 ± 2.3%
residual bioluminescent signal [3]: 8.06 ± 0.51%
residual bioluminescent signal [4]: 7.81 ± 1.1%
residual bioluminescent signal [5]: 7.52 ± 0.31%
residual bioluminescent signal [6]: 5.07 ± 0.66%

O=S(=O)([O-])[O-].[Mn+2] [manganese(II) sulfate]
residual bioluminescent signal [1]: 93.9 ± 2.1%
residual bioluminescent signal [2]: 96.1 ± 2.1%
residual bioluminescent signal [3]: 95 ± 3%
residual bioluminescent signal [4]: 92.7 ± 1.3%
residual bioluminescent signal [5]: 96 ± 1.4%
residual bioluminescent signal [6]: 73.4 ± 2.1%

[Cl-].[Na+] [sodium chloride]
residual bioluminescent signal [1]: 95.5 ± 3.6%
residual bioluminescent signal [2]: 99.4 ± 2.9%
residual bioluminescent signal [3]: 99.8 ± 3.9%
residual bioluminescent signal [4]: 102 ± 4.1%
residual bioluminescent signal [5]: 98.5 ± 2.6%
residual bioluminescent signal [6]: 99.4 ± 4.3%
